# This is part of a sample that, as a whole, favours compounds with a hit. Of some 79,000 tested, about 15% had one in any assay. Values without a mark were called inactive. Calls of active or inactive are those of the source. Rule as the data show it: active = growth inhibition above about 70%; inactive = the rest.
# Columns and labels:
# [1] = NCI Yeast Anticancer Drug Screen. Data for the rad50 strain (AID 155);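 also: 0% = growth of vehicle-only cultures of the same strain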; conditions: S. cerevisiae rad50 strain growth inhibition, active compounds read high
# Summary of the method: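 Compounds were tested on a yeast strain with an engineered DNA damage repair alteration; the reported value is growth inhibition normalised to vehicle treatment.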
# [2] = NCI Yeast Anticancer Drug Screen. Data for the mec2-1 strain (AID 157); conditions: S. cerevisiae mec2-1 strain, active compounds read high
# Summary of the method: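 Each compound was tested on mec2-1 yeast, a strain altered in DNA damage repair or cell cycle control. Growth inhibition is reported relative to vehicle.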
# [3] = NCI Yeast Anticancer Drug Screen. Data for the sgs1 mgt1 strain (AID 161);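 also: 0% = growth of cultures given vehicle only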; conditions: S. cerevisiae sgs1 mgt1 strain, active compounds read high
# Summary of the method: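 Test agents were incubated with a DNA-repair-mutant yeast strain. Growth was then read and compared against vehicle-treated controls.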
# [4] = NCI Yeast Anticancer Drug Screen. Data for the cln2 rad14 strain (AID 165);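 also: 0% = growth equal to vehicle treated cultures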; conditions: S. cerevisiae cln2 rad14 strain, active compounds read high
# Summary of the method: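 Test compounds were added to cln2 rad14 yeast cultures; inhibition of growth was then determined by comparison with vehicle treatment.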
# [5] = NCI Yeast Anticancer Drug Screen. Data for the bub3 strain (AID 167); conditions: S. cerevisiae bub3 mutant strain, active compounds read high
# Summary of the method: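 Growth of a checkpoint-deficient yeast mutant is measured after compound exposure. Values represent inhibition relative to vehicle.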
# [6] = NCI Yeast Anticancer Drug Screen. Data for the mlh1 rad18 strain (AID 175); conditions: S. cerevisiae mlh1 rad18 strain growth inhibition, active compounds read high
# Summary of the method: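 Inhibition values reflect reduced growth of mutant yeast versus vehicle-treated controls following compound exposure; the mutations affect DNA damage repair.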
# [7] = at 5.0 µM (retest, dose inferred, filed as 0.5)
# [8] = at 50.0 µM (retest, dose inferred, filed as 5.0)
SMILES,"growth inhibition [1, 7]","growth inhibition [1, 8]",growth inhibition ([1]; at 50.0 µM),"growth inhibition [2, 7] [%]","growth inhibition [2, 8]",growth inhibition ([2]; at 50.0 µM),"growth inhibition [3, 7] [%]","growth inhibition [3, 8]",growth inhibition ([3]; at 50.0 µM),"growth inhibition [4, 7] [%]","growth inhibition [4, 8]",growth inhibition ([4]; at 50.0 µM),"growth inhibition [5, 7] [%]","growth inhibition [5, 8]",growth inhibition ([5]; at 50.0 µM),"growth inhibition [6, 7]","growth inhibition [6, 8]",growth inhibition ([6]; at 50.0 µM)
CCOC1NC(=S)N(C2CCCCC2)C1(C)C (configuration not stated),-2%,10%,10.8%,-2,3%,1.1%,-1,11%,11.8%,-2,-11%,75.6% (active),-2,-9%,-19%,-6%,1%,16.6%
Cn1c(Sc2ccc(-c3cccnc3)n2C)ccc1-c1cccnc1,11%,91% (active),97.8% (active),-12,92% (active),98.7% (active),-7,97% (active),97.5% (active),-15,77% (active),98.1% (active),-19,96% (active),97.8% (active),-5%,95% (active),97.3% (active)
COC(=O)Nc1nc2ccc(C(C)(O)c3cccs3)cc2[nH]1 (configuration not stated),-2%,92% (active),97% (active),-8,95% (active),98.2% (active),3,95% (active),98% (active),-15,87% (active),92.2% (active),-3,94% (active),97.1% (active),-5%,95% (active),97.8% (active)
CCCCOC(c1ccccc1)N1CCCCC1 (configuration not stated),0%,6%,28.8%,0,11%,-10.7%,-3,6%,35.8%,-3,-12%,-13.6%,-4,-4%,4.15%,-4%,-3%,7.35%
O=C(Oc1ccc(Cl)cc1)Oc1ccc(Cl)cc1,-13%,16%,3.55%,-10,4%,16.7%,0,25%,14.3%,-2,36%,16.9%,-1,-23%,18.3%,6%,12%,17.1%
Nc1cc(Br)c2cccnc2c1O,81% (active),98% (active),97.2% (active),44,98% (active),94.7% (active),67,98% (active),98% (active),28,98% (active),94.2% (active),35,98% (active),93.7% (active),86% (active),98% (active),95.7% (active)
COc1ccc(C2C3=C(CCCC3=O)Oc3cc4c(cc32)OCO4)c(OC)c1 (configuration not stated),17%,92% (active),3.95%,-3,90% (active),18.8%,6,92% (active),-11.7%,6,88% (active),-6.1%,8,94% (active),1.05%,4%,92% (active),8.95%
CN(Cc1cc(Cl)cc(Cl)c1)CC(C(=O)c1ccccc1)c1ccccc1 (configuration not stated),21%,86% (active),81.7% (active),13,90% (active),96.5% (active),57,96% (active),93.3% (active),3,85% (active),50.3%,14,94% (active),41.5%,29%,91% (active),97.3% (active)
CC(C)(C)c1cc(C(O)(C(F)(F)F)C(F)(F)F)c(Cl)c(C(O)(C(F)(F)F)C(F)(F)F)c1,10%,99% (active),99.5% (active),13,98% (active),99.7% (active),11,99% (active),99.7% (active),24,99% (active),99% (active),14,99% (active),99.8% (active),8%,99% (active),99.5% (active)
CCC(CO)Nc1nc2cc(Br)ccc2c2ccc(Br)cc12 (configuration not stated),36%,92% (active),92.6% (active),10,96% (active),95.5% (active),62,93% (active),96.2% (active),8,93% (active),93.8% (active),47,94% (active),91.9% (active),18%,93% (active),95.8% (active)
S=C(SSSSC(=S)N1CCCCC1)N1CCCCC1,45%,92% (active),66.8%,39,95% (active),19.9%,39,96% (active),43.1%,39,94% (active),9.35%,40,95% (active),73.5% (active),57%,93% (active),81% (active)
N#CSCCl,0%,42%,91.7% (active),5,75% (active),92% (active),-2,20%,93.8% (active),1,61%,91% (active),-4,93% (active),92.3% (active),3%,87% (active),92% (active)
Clc1nc2ccccc2nc1N1CCCCCC1,0%,90% (active),-17.5%,2,96% (active),-7.05%,1,72% (active),25.6%,-5,74% (active),-21.4%,9,93% (active),76% (active),2%,85% (active),5.2%
CCCC(C)OC(=O)Nc1cccc(Cl)c1 (configuration not stated),-15%,3%,98.4% (active),-4,-7%,98.2% (active),-2,-10%,98.9% (active),-29,-1%,97.9% (active),-21,1%,97.5% (active),-20%,16%,97.6% (active)
NCCc1ccc2oc3cc(=O)c4ccccc4c-3nc2c1,3%,22%,45.4%,-1,30%,24.7%,7,46%,43.8%,1,8%,28.7%,0,30%,56.2%,3%,41%,80.8% (active)
C=CCOc1cc(NC(=S)c2sccc2C)ccc1Cl,3%,88% (active),81.5% (active),-5,89% (active),87.2% (active),-9,88% (active),85% (active),2,89% (active),80.2% (active),28,94% (active),81.3% (active),3%,91% (active),81.9% (active)
OC(CCl)c1ccc2ccc3c(c2c1)Nc1ccccc1S3 (configuration not stated),0%,80% (active),80.4% (active),-1,88% (active),97.2% (active),2,83% (active),97.2% (active),-1,75% (active),78.8% (active),4,87% (active),87.9% (active),-1%,86% (active),96.5% (active)
COc1ccc(CSC2=C(C#N)C(=O)NC3(CCCCC3)S2)cc1,23%,11%,3.6%,-1,4%,2.25%,23,14%,6.2%,-1,16%,28.5%,6,6%,-13.2%,18%,-2%,7.75%
COc1ccc(OC)c(NC(=O)CCCC(=O)CC(=O)c2cccnc2)c1,63%,62%,4.45%,50,53%,1.8%,69,70% (active),-5.2%,53,55%,39.8%,57,62%,-4.8%,63%,63%,-8.55%

# Source: PubChem BioAssay (NCI)
